Assay outcomes (PubChem BioAssay)
Rows were chosen to be rich in hits. Some 12% of all compounds tested hit in one or more screens of this group.
Sfp PPTase inh – blocks B. subtilis Sfp PPTase activity; Q9F4F7; Biochemical Sfp PPTase activity, qHTS; Potency, µM, inactives show largest response in the series, negative = inhibition, hits mostly inhibitors; actives 3.5% (n = 310,000); AID 1490;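 further: the enzyme is Sfp with the accession as filed and its product quenches rhodamine fluorescence; 0% = enzyme reaction without inhibitor and -100% = no enzyme wells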
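Reaction rates are the 30-min fluorescence difference (ex 525, em 598 nm) in wells containing 15 nM Sfp, 5 uM rhodamine-CoA and 12.5 uM BHQ-2-YbbR at pH 7.6 with 10 mM MgCl2.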
BAZ2B block – inhibitors of human BAZ2B bromodomain; AlphaScreen BAZ2B-H3K14Ac peptide displacement; Potency, µM (top dose mostly 114 µM), for inactives: at the highest dose activity change, negative = inhibition, usual class: inhibitors; actives 4.4% (n = 360,000); AID 504333; further: on the % scale 0 is the no-effect control and ±100 the full control effect; nearly all actives have a fitted effect of over 60% in size
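AlphaScreen luminescence quantifies BAZ2B engagement of H3K14Ac peptide; the protein and biotinylated peptide are both at 50 nM final, buffer PBS pH 7.4 with 0.01% Tween-20, all steps at room temperature.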
HP1b binding inh – blocks HP1-beta chromodomain binding to methylated histone tails. P83916. AlphaScreen HP1-beta / biotin-H3K9me3 peptide binding. Potency, µM (titrated, usually from 114 µM), for the others: at the highest dose activity change, negative = inhibition, hits mostly inhibitors. actives 0.56% (n = 390,000); further: nearly all actives have a fitted effect of over 70% in size
Target sequence (P83916 whole entry, looked up): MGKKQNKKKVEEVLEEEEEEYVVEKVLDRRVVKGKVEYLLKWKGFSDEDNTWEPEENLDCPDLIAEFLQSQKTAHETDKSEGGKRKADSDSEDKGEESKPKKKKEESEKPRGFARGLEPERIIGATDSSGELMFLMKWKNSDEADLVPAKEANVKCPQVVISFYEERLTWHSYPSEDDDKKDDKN
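Compound inhibition of the preformed complex between 50 nM HP1-beta and 50 nM biotinylated H3K9me3 peptide was read by AlphaScreen. Buffer was PBS pH 7.4 with 0.01% Tween-20. Incubations ran 30 min at room temperature, with 10 ug/mL donor/acceptor beads.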
L3MBTL1 inh – inhibitors of human L3MBTL1. Q9Y468. AlphaScreen L3MBTL1–H3K9me1 peptide binding. Potency, µM (highest dose often 57.1 µM), for inactives: at the top dose activity, negative = inhibition, hits mostly inhibitors. actives 0.66% (n = 230,000). AID 485360; further: on the % scale 0 is the no-effect control and ±100 the full control effect; nearly all actives have a fitted effect of over 60% in size
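L3MBTL1 (50 nM) pre-complexed 30 min with biotinylated H3(1-15)K9me1 peptide (75 nM), then compounds added for 30 min at room temperature; AlphaScreen streptavidin donor/nickel chelate acceptor beads (10 ug/mL final) read after 30 min dark incubation.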
G9a block – inhibitors of human histone lysine methyltransferase G9a | Q96KQ7 | G9a H3K9 monomethylation, AlphaScreen, 2 h | Potency, µM (highest dose often 102 µM), without a hit: top-dose activity, negative = inhibition, hits mostly inhibitors | actives 8.8% (n = 350,000) | AID 504332; further: on the % scale 0 is the no-effect control and ±100 the full control effect; nearly all actives have a fitted effect of over 75% in size
Target sequence (Q96KQ7 913-1193 limits assumed): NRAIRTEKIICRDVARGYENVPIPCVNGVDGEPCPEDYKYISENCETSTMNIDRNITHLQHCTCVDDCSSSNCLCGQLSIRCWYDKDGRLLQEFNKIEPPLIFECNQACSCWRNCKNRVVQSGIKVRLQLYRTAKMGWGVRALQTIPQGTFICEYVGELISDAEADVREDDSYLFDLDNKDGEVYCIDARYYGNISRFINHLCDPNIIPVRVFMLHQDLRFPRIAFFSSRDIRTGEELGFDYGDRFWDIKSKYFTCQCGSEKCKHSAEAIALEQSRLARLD
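Chemiluminescent proximity detection of H3K9 monomethylation, read after 10 min bead incubation in the dark. Reaction: 20 nM G9a, 500 nM biotin-H3K9 peptide, 20 uM SAM cofactor, 2 h, room temperature, following 15 min enzyme-compound preincubation.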
JMJD2A Tudor inh – inhibitors of human JMJD2A Tudor domain | O75164 | AlphaScreen JMJD2A-Tudor / H3K4me3 peptide binding | Potency, µM (top dose mostly 114 µM), for inactives: at the highest dose activity change, negative = inhibition, most hits filed as inhibitors | actives 4.4% (n = 390,000) | AID 504339; further: on the % scale 0 is the no-effect control and ±100 the full control effect; nearly all actives have a fitted effect of over 50% in size
An asterisk follows results filed as active; ? = inconclusive; · = no result shown; ! = repeats disagree; [ ] = remark or other dose. The call rests on the fitted dose curve; in most records, active means well fitted curve in the direction sought with a large enough effect; inconclusive means small, poorly fitted or top-dose-only effect, or another doubt; inactive means no such curve, though single readings can be large; an effect the other way counts as inactive or inconclusive. Potency means the concentration at half of the fitted maximal effect.

SMILES	Sfp PPTase inh	BAZ2B block	HP1b binding inh	L3MBTL1 inh	G9a block	JMJD2A Tudor inh
COC(=O)CCC(=O)NC(=S)Nc1ccccc1F	14%	-13%	47%	7%[11.4 µM]	?	-3%
O=C(CCS(=O)(=O)c1ccc(Br)cc1)Nc1ccc2c(c1)OCO2	0%	50µM*	?	?	?	50µM*
COc1ccccc1CNC(=O)c1ccc2ccccc2n1	-2%	79µM*	41%	·	10%	-6%
Cc1nn(Cc2ccc(F)cc2)c2sc(C(=O)Nc3ccc(N4CCOCC4)cc3N3CCOCC3)cc12	5%	40µM*	?	-30%	11µM*	?
CCN(CC)c1ccc(/C=N/N2CCN(c3ccccc3OC)CC2)cc1	-22%	32µM*	14µM*	-14%	8.9µM*	32µM*
COc1ccccc1S(=O)(=O)Cc1ccc(C(=O)NCCN2CCCCCC2)o1	2%	6%	53%	5%	50µM*	-26%
CCc1ccc(CN(Cc2ccco2)C(=O)c2ccc(C)cc2)cc1	·	54%	86%	·	53%[59 µM]	37%
CCn1cc(Cl)c(C(=O)Nc2cccc(C(F)(F)F)c2)n1	29%	31%	22%	8%	52%	50µM*
Cc1ccc(Nc2c([N+](=O)[O-])ccc3c2=NC2(CCCCC2)N=3)cc1	6%	3.5µM*	?	-25%	4.5µM*	?
S=C(Nc1ccc2nccnc2c1)N1CCOCC1	35µM*	-28%	19%	?	45µM*	-12%
CC(OC(=O)CCC(=O)N1CCN(S(=O)(=O)c2ccc3ccccc3c2)CC1)C(=O)NC(N)=O (stereo not given)	13%	-13%	15%	·	-10%	-11%
CCCCCCOc1ccc(/C(C)=N/NC2=NCCN2)cc1	56µM*	-11%	4%	-4%	·	-12%
COc1cc2[nH]c3c(Cl)ncnc3c2cc1OC	-9%	45µM*	20%	-13%	?	-12%
CCn1c(SCC(=O)N/N=C/C=C/c2ccco2)nnc1-c1ccc(OC)cc1	?	?	16%	?	35µM*	-12%
CCC(C)(CCN1CCOCC1)N(Cc1cc2ccccc2n(C)c1=O)C(=O)C1CCCCC1 (stereo not given)	·	·	·	·	·	-14%
CCCCn1c(N)c(N(CC(C)C)C(=O)C2CC(=O)N(c3ccccc3C(C)CC)C2)c(=O)[nH]c1=O (stereo not given)	·	9%	43%	9%	79µM*	4%
COc1cccc(C2Nc3c(F)cc(Br)cc3C3C=CCC32)c1OC (stereo not given)	-12%	8%	59%	11%	-2%	8%
CC(/C=C/c1ccccc1)=N\Nc1nc2c(c(=O)[nH]c(=O)n2C)n1CCO	40µM*	-14%	35%	·	?	-5%
Cc1ccc2c(c1C)NC(C)CC2C (stereo not given)	-11%	?	-13%	-7%	14µM*	-8%[11.4 µM]
COc1ccc(OC)c(NC(=O)COCc2cc(-c3ccc(F)cc3)on2)c1	·	-3%	18%	·	-16%[59 µM]	-21%
COc1cc(/C=N/NC(=O)C(Cc2c[nH]c3ccccc23)NC(=O)OCC(C)C)cc([N+](=O)[O-])c1OCc1ccccc1 (stereo not given)	16%	-37%	27%	-25%	?	-17%
CCOC(=O)c1cc(S(=O)(=O)NC2CCN(C(=O)OCC)CC2)cn1C	-11%	3%	28%	-10%	50µM*	-14%
CCCN(C(=O)Cc1nc(N)n[nH]1)C1(C(=O)Nc2ccccc2C)CCCCC1	9%	45µM*	20%	?	5%[12.7 µM]	?
O=c1ccc2ccc(OCCOc3cccc(Cl)c3)cc2o1	-19%	6%	37%	·	·	45%
CCOc1ccc(OCC)c(NC(=O)C2CCN(S(=O)(=O)c3ccc4c(c3)CC(C)N4C(C)=O)CC2)c1 (stereo not given)	8%	-8%	-4%	·	-3%[59 µM]	?
SMILES	Sfp PPTase inh	BAZ2B block	HP1b binding inh	L3MBTL1 inh	G9a block	JMJD2A Tudor inh
CCCC[C@@H]1C=C(C(=O)O)[C@H](c2ccc(Br)cc2)N1S(=O)(=O)c1ccc(C)cc1	·	·	25%	-4%	·	-14%
Cc1cc(NC(=O)CN2CCN(c3ccc(O)cc3)CC2)no1	79µM*	-11%	?	0%	15%[0.501 µM]	89µM*
O=C1C=C(O)c2c(O)cc(O)c(O)c2C1=O	·	·	?	·	·	1.6µM*
c1ccc(CCNCC2COc3ccccc3O2)cc1 (stereo not given)	11%	3%	21%	·	10%	-14%
CC(NC(=O)c1ccccc1Cl)c1nnc(SCC(=O)Nc2ccc(C(=O)O)cc2)n1C (stereo not given)	15%	1%	-3%	9%	-2%[59 µM]	-11%
O=C(Cn1cncn1)N/N=C/c1cc([N+](=O)[O-])ccc1O	26%	22µM*	35%	?	20%[59 µM]	25µM*
O=C(CCCCC(=O)NNC(=O)COc1ccccc1)NNC(=O)COc1ccccc1	-28%	-19%	21%	·	35µM*	-5%
Cc1cccc(C)c1NC(=O)CN(C)CC(=O)Nc1ccccc1Oc1ccccc1	-4%	-2%	13%	-17%	5%	-23%
COc1c(O)cccc1[C@@H](O)C1CCN(CCc2ccc(F)cc2)CC1	·	·	20%	·	·	-4%
COc1ncc2nc(-c3ccc(F)cc3)c(=O)n(C[C@H]3CCCO3)c2n1	8%	·	·	·	-5%[12.7 µM]	·
CCN1C(=O)[C@H]2[C@@H](c3ccc(Cl)cc3)N3C(=O)CN(CC4CC4)C(=O)[C@@]3(Cc3ccccc3)[C@H]2C1=O	7%	-25%	37%	2%	71µM*	1%
CCc1ccccc1-n1ncc(C(=O)Nc2ccccc2OC)c1C	13%	-19%	22%	4%	35%[59 µM]	-7%
Cc1ccc(OC2C(O)COC2/C=C/C#Cc2ccc(C(C)(C)C)cc2)cc1 (stereo not given)	-3%	·	·	·	·	·
CCCn1nnc(NC(=S)NC(=O)c2cccs2)n1	40µM*	-29%	-13%	8%	14µM*	7.9µM*
COc1cc(/C=C2\SC(=S)N(Nc3ccccc3)C2=O)cc(OC)c1OC	1%	22µM*	?	?	?	?
CCNc1ncc2nc(C)c(=O)n(C3CC3)c2n1	20%	·	·	·	9%[0.501 µM]	·
COc1ccc(C2=NN(C(=O)c3cccs3)C(O)(C(F)(F)F)C2)cc1 (stereo not given)	45µM*	13%	49%	·	-27%	1%
O=C(NCc1ccc(Cl)cc1)c1cnc2sc(N3CCOCC3)nn2c1=O	·	4%	0%	·	-22%[59 µM]	-17%
